Data from PubChem BioAssay (NCI).
About 83,000 compounds went through this panel and 20% of them were active in at least one assay; those are over-represented in the sample as a whole.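 Step 1: grow cells in 96-well plates. Step 2: add test compound at a single concentration. Step 3: incubate 48 h. Step 4: record percent growth.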 A number with no mark means an inactive call. The source made the active and inactive calls. The calls were made as follows: active = growth percent below 10; inactive = the rest.

How the values were obtained:
Assay in all cases: NCI-60 one-dose screen, 48 h (100 = growth as untreated, 0 = no growth, -100 = all killed)
Settings in all cases: 10 µM unless noted
RPMI-8226 leukemia = system: RPMI-8226 leukemia
OVCAR-8 ovarian = system: OVCAR-8 ovarian
OVCAR-5 ovarian = system: OVCAR-5 ovarian
OVCAR-4 ovarian = system: OVCAR-4 ovarian
SK-OV-3 ovarian = system: SK-OV-3 ovarian
IGROV1 ovarian = system: IGROV1 ovarian
OVCAR-3 ovarian = system: OVCAR-3 ovarian
HS 578T breast = system: HS 578T breast
NCI/ADR-RES ovarian = system: NCI/ADR-RES ovarian
T-47D breast = system: T-47D breast
BT-549 breast = system: BT-549 breast
MDA-MB-435 melanoma = system: MDA-MB-435 melanoma
SW-620 colon = system: SW-620 colon
MCF7 breast = system: MCF7 breast
HCT-116 colon = system: HCT-116 colon
HCC-2998 colon = system: HCC-2998 colon
KM12 colon = system: KM12 colon
SR leukemia = system: SR leukemia

Row | SMILES | growth (RPMI-8226 leukemia) | growth (OVCAR-8 ovarian) | growth (OVCAR-5 ovarian) | growth (OVCAR-4 ovarian) | growth (SK-OV-3 ovarian) | growth (IGROV1 ovarian) | growth (OVCAR-3 ovarian) | growth (HS 578T breast) | growth (NCI/ADR-RES ovarian) | growth (T-47D breast) | growth (BT-549 breast) | growth (MDA-MB-435 melanoma) | growth (SW-620 colon) | growth (MCF7 breast) | growth (HCT-116 colon) | growth (HCC-2998 colon) | growth (KM12 colon) | growth (SR leukemia)
1 | CCOC(=O)c1cc(Cl)c(O)c(Cl)c1 | 101% | 100% | 108% | 120% | 109% | 96.8% | 115% | 109% | 111% | 118% | 105% | 126% | 109% | 98.1% | 102% | 112% | 108% | 
2 | Cc1cc(C(=O)NN)c(C#N)c(=O)[nH]1 |  | 100% | 106% | 107% |  |  | 112% | 121% | 99.1% | 96.3% | 109% | 119% | 102% | 93% | 100% | 112% | 122% | 116%
3 | OC1Cc2ccccc2C1 |  | 103% | 95.4% | 110% | 111% |  | 104% | 96% | 93.9% | 102% |  | 102% | 96.7% | 86.2% | 97.9% | 94.8% | 98.5% | 94.6%
4 | COc1ccc(-c2csc(NC(=O)Nc3nc(-c4ccc(OC)cc4)cs3)n2)cc1 |  | 70.3% |  | 79% | 116% | 92.4% | 81.9% | 105% |  | 56.5% |  | 78.7% | 98.1% | 71.6% | 64.2% | 100% | 64.6% | 60.2%
5 | Cc1ccc(S(=O)(=O)NC(=O)NCCSSCCNC(=O)NS(=O)(=O)c2ccc(C)cc2)cc1 |  | 106% | 93.6% | 112% | 116% | 101% |  | 97.5% | 111% | 105% | 125% | 101% | 98.3% |  | 113% | 108% | 113% | 107%
6 | CCNc1ccc2ccccc2c1N=Nc1ccc(N=Nc2ccccc2)cc1 | 95.9% | 104% | 93.1% | 98.4% | 97.4% | 0.773% (active) | 109% | 110% | 109% | 84.7% | 120% | 110% | 99.8% | 85.2% | 72% | 110% | 105% | 
7 | CC1(C)C2CCC1(C)C1(C2)OCCS1 (configuration not stated) | 113% | 101% | 93.3% | 101% | 106% | 104% | 109% | 102% | 92.4% | 93.9% | 88.3% | 99.6% | 100% | 88.9% | 110% | 101% | 102% | 
8 | CCNCC(C)(C)O | 107% | 106% | 100% | 98.7% | 110% | 112% | 117% | 113% | 102% | 104% | 105% | 106% | 106% | 97.1% | 101% | 109% | 113% | 
9 | CCOP(=O)(NC(c1ccccc1)c1ccccc1)OCC | 104% | 98.1% | 108% | 106% | 107% | 92.2% | 112% | 107% | 104% | 90.4% | 105% | 110% | 103% | 92.7% | 93.8% | 110% | 114% | 
10 | Cc1cc(Cl)cc(Cc2cc(Cl)cc(C)c2O)c1O |  | 48.2% | 69% | 22.2% | 51.5% | 33.1% | -2.69% (active) | 4.77% (active) | -10.7% (active) | 14% |  | -10.5% (active) | 14% | 22.4% | 8.46% (active) | 13.1% | -5.92% (active) | 1.17% (active)
11 | CC1(C)CC(=O)C=C(N)C1 |  | 97.1% | 89.3% | 91.7% | 145% | 101% | 106% | 77.9% | 83.4% | 141% |  | 99.2% | 96% | 160% | 102% | 45.4% | 124% | 108%
12 | COc1nc2ccccc2s1 | 91.6% | 96.3% | 93.1% | 118% | 89.5% | 98.6% | 110% | 91% | 99.2% | 99.2% | 90.6% | 105% | 93% | 87.8% | 103% |  | 102% | 
13 | O=C(O)C1CCCN1C(=O)OCc1ccccc1 (configuration not stated) | 112% | 94.8% | 105% | 122% | 102% | 104% | 120% | 100% | 105% | 102% | 85.8% | 102% | 111% | 90% | 107% |  | 113% | 
14 | C=C1CC2(OC1=O)C(=O)N(C)c1ccc(I)cc12 (configuration not stated) | -60% (active) | -8.98% (active) | -10.3% (active) | -87.6% (active) | 67.6% | -66.9% (active) | -96.9% (active) | -5.25% (active) | -66% (active) | -82.6% (active) |  | -64.8% (active) | -76.3% (active) | -66.8% (active) | -92.6% (active) | -89.3% (active) | 2.99% (active) | 
15 | CC(c1ccccc1)N1C(=O)CSC1=S (configuration not stated) | 16.9% | 34.2% | 91.2% | 29.7% | 104% | -31.6% (active) | -13.1% (active) | 81.3% | -62.5% (active) | 63.4% | 32.9% | -8.13% (active) | 17.6% | 6.61% (active) | 5.85% (active) | 53.2% | -38.3% (active) | 
16 | Nc1ncnc(Nc2ccccc2)n1 | 96.7% | 106% | 105% | 109% | 117% | 102% | 117% | 102% | 111% | 96.3% |  | 107% | 101% | 101% | 118% |  | 120% | 
17 | O=C(NC(=S)N1CC=CCC1)c1ccccc1 | 104% | 100% | 97.4% | 116% | 107% | 122% | 115% | 92.7% | 108% | 110% | 93.6% | 109% | 103% | 101% | 102% |  | 112% | 
18 | ClCc1cccc2c(CCl)cccc12 | 31% | 63.8% | 114% | 94.4% | 83% | 54.9% | 62.7% | 98.8% | 69.2% | 4.84% (active) | -74% (active) | 84.3% | 70.8% | 24.4% | -86.3% (active) | 55.8% | 13.7% | 
19 | CCN(Cc1ccc(Cl)c(Cl)c1)c1ccc2nc(N)nc(N)c2c1C | -54% (active) | -59.9% (active) | -100% (active) | -88.2% (active) | -97.6% (active) | -79% (active) | -93.2% (active) | -42.5% (active) | -94.4% (active) | -78% (active) | 46.4% | -77.4% (active) | -78.2% (active) | -92.9% (active) | -82.4% (active) | -93.6% (active) | -92.6% (active) | 
20 | CN=S(=O)(OCCCCCOS(=O)(=NC)c1ccc(C)cc1)c1ccc(C)cc1 (configuration not stated) | 75.2% | 95% | 106% | 82.8% | 100% | 13.6% | 104% | 90.1% | 89.7% | 88.5% |  | 91.9% | 84.9% | 87.6% | 75.2% | 91.5% | 98.2% | 
